Screening results as filed in PubChem BioAssay.
BAZ2B inh: BAZ2B (human) inhibition | Q9UIF8 | AlphaScreen BAZ2B-H3K14Ac peptide displacement | Potency, µM (highest dose often 114 µM), for the others: at the highest dose activity change, negative = inhibition, most hits filed as inhibitors | 4.4% of 360,000 active; note: % is set by controls: 0 for no effect and ±100 for the full control effect; nearly all actives have a fitted effect of over 60% in size
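Inhibition is scored as reduced AlphaScreen emission. The BAZ2B/b-H3(5-23)K14Ac complex (50 nM each) in PBS pH 7.4, 0.01% Tween-20 meets compound (up to 110 uM) for 30 min at RT before bead addition.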
PLK1 PBD inh: blocks phosphopeptide binding to human PLK1 polo-box domain. P53350. Plk1 PBD binding of FITC phosphopeptide, fluorescence polarization. Potency, µM, without a hit: max response, negative = inhibition, usual class: inhibitors. 2.8% of 360,000 active. AID 720504; note: series mostly up to about 57 µM; % is set by controls: 0 for no effect and ±100 for the full control effect; nearly all actives have a fitted effect of over 65% in size
Sfp inh: Sfp phosphopantetheinyl transferase inhibition; Q9F4F7; Biochemical Sfp PPTase activity, qHTS; Potency, µM, inactives show largest response in the series, negative = inhibition, hits mostly inhibitors; 3.5% of 310,000 active; AID 1490;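 note: the enzyme is Sfp with the accession as filed and its product quenches rhodamine fluorescence; 0% = enzyme reaction without inhibitor and -100% = no enzyme wells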
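Fluorescence-quenching assay with 15 nM Sfp, 5 uM rhodamine-CoA and 12.5 uM BHQ-2-labelled ybbR peptide in pH 7.6 Hepes/MgCl2 buffer. Enzyme was pre-incubated with compound for 15 min at room temperature. Rate was taken from the 30-min fluorescence change (525/598 nm).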
G9a inh: inhibitors of human histone lysine methyltransferase G9a; Potency, µM (top dose mostly 102 µM), for inactives: at the highest dose activity, negative = inhibition, actives largely listed as inhibitors; AID 504332; 8.8% of 350,000 active; G9a H3K9 monomethylation, AlphaScreen, 2 h; Q96KQ7; note: % is set by controls: 0 for no effect and ±100 for the full control effect; nearly all actives have a fitted effect of over 75% in size
Target sequence (Q96KQ7 913-1193 limits assumed): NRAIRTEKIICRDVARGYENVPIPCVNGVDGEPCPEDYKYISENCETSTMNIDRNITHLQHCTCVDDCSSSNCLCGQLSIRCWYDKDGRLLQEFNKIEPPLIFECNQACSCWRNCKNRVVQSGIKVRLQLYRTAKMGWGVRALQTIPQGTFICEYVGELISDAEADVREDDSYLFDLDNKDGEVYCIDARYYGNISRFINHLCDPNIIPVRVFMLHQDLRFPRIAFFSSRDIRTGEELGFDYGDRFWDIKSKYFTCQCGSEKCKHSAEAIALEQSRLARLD
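AlphaScreen detection with an anti-monomethyl H3K9 antibody quantified product after a 2 h room-temperature reaction containing 500 nM biotinylated H3K9 peptide, 20 µM SAM and 20 nM enzyme, which had been preincubated 15 min with compound.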
JMJD2A Tudor: JMJD2A Tudor domain (human) inhibition; AlphaScreen JMJD2A-Tudor / H3K4me3 peptide binding; Potency, µM (highest dose often 114 µM), for inactives: at the top dose activity change, negative = inhibition, most hits filed as inhibitors; 4.4% of 390,000 active; AID 504339; note: % is set by controls: 0 for no effect and ±100 for the full control effect; nearly all actives have a fitted effect of over 50% in size
HP1b chromo inh: inhibitors of HP1-beta chromodomain binding to methylated histone tails. Potency, µM (top dose mostly 114 µM), without a hit: at the highest dose activity change, negative = inhibition, hits mostly inhibitors. AlphaScreen HP1-beta / biotin-H3K9me3 peptide binding. AID 540317. P83916. 0.56% of 390,000 active; note: nearly all actives have a fitted effect of over 70% in size
Target sequence (P83916 whole entry, looked up): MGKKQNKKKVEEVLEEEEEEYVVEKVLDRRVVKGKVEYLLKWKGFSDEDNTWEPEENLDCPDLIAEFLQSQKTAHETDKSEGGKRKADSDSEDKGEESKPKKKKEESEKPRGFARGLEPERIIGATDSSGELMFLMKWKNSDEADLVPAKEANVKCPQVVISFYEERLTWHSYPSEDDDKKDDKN
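HP1-beta protein (50 nM final) preincubated 30 min at room temperature with biotinylated H3(1-18)K9me3 peptide (50 nM) in PBS pH 7.4, 0.01% Tween-20, then compound added for 30 min. AlphaScreen streptavidin donor/nickel chelate acceptor beads (10 ug/mL final), 30 min dark, luminescence read.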
Active calls of the source: *; ? = inconclusive; . = not tested or not shown; [ ] = another dose, or the depositor's remark. An excerpt weighted towards active compounds, which were near 12% of everything screened. Calls come from the whole dose curve; as a rule, active = well fitted curve in the direction sought with a large enough effect; inconclusive = small, poorly fitted or top-dose-only effect, or another doubt; inactive = no such curve, though single readings can be large; an effect the other way counts as inactive or inconclusive. Potency is the fitted concentration of half-maximal effect.

SMILES	BAZ2B inh	PLK1 PBD inh	Sfp inh	G9a inh	JMJD2A Tudor	HP1b chromo inh
CSc1nsc(SCC(=O)Nc2ccc(OC(C)=O)cc2)n1	-7%	0%	-12%	-26%	1%	52%
Cc1cc2nc3s/c(=C/c4ccc(-c5ccccc5C(=O)O)o4)c(=O)n3c2cc1C	50µM*	?	79µM*	3.5µM*	32µM*	?
COc1ccc(/C=N\NC(=O)C2C(=O)NCC2c2ccccc2)cc1O (stereo unspecified)	3%	3µM*	25%	7%[12.7 µM]	?	?
On1c(-c2ccccc2Cl)nc2ccccc21	-3%	-10%	16%	-2%	6%	21%
C=C[C@@H](C1=CC(=O)C(OC)=C(OC)C1=O)c1ccccc1	.	.	11µM*	.	.	.
Cc1cc(C)c2nc(NC(=O)c3ccc(S(=O)(=O)N4CCCC4)cc3)sc2c1	0%	.	.	12%[59 µM]	-14%	17%[57 µM]
COc1ccccc1-n1cc2c([N+](=O)[O-])cc([N+](=O)[O-])cc2n1	?	-6%	8%	10µM*	-27%	25%
CCOC(=O)c1c(N)n(-c2ccc(N)cc2)c2nc3ccccc3nc12	-6%	27µM*	-3%	-7%	-31%	3%
COc1ccc(/C(=N\Nc2ccccc2C(=O)O)c2ccccc2)cc1	-34%	?	2%	35µM*	?	-3%
Cc1ccc(C)c(C(=O)COC(=O)C2CCN(c3ccc(C(F)(F)F)cn3)CC2)c1	50%	-1%	.	55%	40%	67%
CC1(C)CN(O)CCN1O	-28%	-6%	-13%	20µM*	-17%	20%
C=C(C(C)=O)C(O)c1cccc(Br)c1 (stereo unspecified)	.	.	8%	.	.	.
COc1ccccc1CNC(=O)CCCCn1c(=O)c2ccccc2n(Cc2ccccc2C)c1=O	?	.	.	-21%[59 µM]	3%	17%
CCN(CC)c1ccc(NC(=O)c2cc(CN3CCCC3)on2)c(C)c1	?	.	.	14µM*	?	14%
CCC1=NN(C(=O)c2ccc(Cl)cc2)C(O)(c2ccccc2)C1 (stereo unspecified)	50µM*	-14%	9%	.	-32%	16%
CCOc1ccccc1NC(=O)C1CCN(C(=O)C2CC(=O)N(c3ccc(C)cc3)C2)CC1 (stereo unspecified)	7%	-10%	9%	15%	-19%	-13%
CNCc1ccccc1Sc1cc(O)ccc1O	35µM*	5.3µM*	22µM*	1µM*	18µM*	10µM*
Cn1c(=O)c2ccccc2n2c(=S)[nH]nc12	-9%	-25%	50µM*	6.3µM*	3.2µM*	79µM*
C/C=C/c1ccc(OCC(=O)Nc2cc(S(=O)(=O)N3CCOCC3)ccc2N2CCCC2)c(OC)c1	-8%	-2%	.	50µM*	-28%	-12%
CN(C(=O)CSc1n[nH]c(-c2cccs2)n1)C1CCS(=O)(=O)C1 (stereo unspecified)	28%	-2%	.	50µM*	-12%	32%
CCOc1ccc(NC(=O)CSc2nc3ccsc3c(=O)n2C(C)CC)cc1 (stereo unspecified)	2%	.	.	8%[59 µM]	3%	46%
COc1ccc(C2=NN(C(=O)c3ccncc3)C(c3ccccc3O)C2)cc1 (stereo unspecified)	-28%	6%	14µM*	?	-24%	-5%
O=C(CONS(=O)(=O)c1ccc(Cl)cc1)NCCNc1ncc(C(F)(F)F)cc1Cl	-16%	-24%	23%	56µM*	-17%	28%
CCOc1ccccc1NC(=O)CN1CCN(Cc2ccccc2)CC1	1%	-9%	3%	16%	-12%	30%
COc1cc(OC)c(CN2CCc3c([nH]c4ccccc34)C2)cc1Br	?	1%	3%	?	?	-20%
SMILES	BAZ2B inh	PLK1 PBD inh	Sfp inh	G9a inh	JMJD2A Tudor	HP1b chromo inh
CCCCCOCC(O)CCC(=O)NN (stereo unspecified)	7%	-1%	-7%	27%	-12%	11%
CC(=O)OCC(NC(=O)C(COCc1ccccc1)NC(=O)OC(C)(C)C)C1OC(n2ccc(=O)[nH]c2=O)C(OC(C)=O)C1OC(C)=O (stereo unspecified)	.	.	10%	.	-14%	3%
COc1ccc(/C=C2/CSC/C(=C/c3ccc(OC)c(OC)c3)C2=O)cc1OC	.	-5%	.	.	-13%	10%
C=CCNc1nc(C(=O)OCC(=O)c2ccc(C)c([N+](=O)[O-])c2)cs1	50µM*	-18%	6%	13%	-24%	-13%
CN(C)c1ccc(/C=N/n2c(-c3cccnc3)n[nH]c2=S)cc1	?	-4%	-8%	3.2µM*	5µM*	7%
Cc1cccc(C(=O)NC(=S)Nc2c(C)n(C)n(-c3ccccc3)c2=O)c1	.	?	.	.	-20%	60%
CCCN1C(=O)C2(c3ccccc31)c1c(oc3ccccc3c1=O)C(=O)N2CCO (stereo unspecified)	-7%	.	.	-29%[59 µM]	-7%	19%
CCCCCCCCCCCCCCCCOC[C@H](COP(=O)([O-])OCC[N+](C)(C)C)OC(=O)CCCCCCCC(=O)O	.	.	-19%	.	.	.
O=C(O)C(c1ccccc1)N1C(=O)/C(=C\c2ccc(-c3ccc(Br)cc3)o2)SC1=S (stereo unspecified)	20µM*	-9%	-23%	40µM*	20µM*	?
COc1ccc(CN2CCN(c3ccccn3)CC2)c(OC)c1C	50µM*	-3%	?	.	56µM*	?
O=C(CSc1cccc[n+]1[O-])Nc1cc2c(cc1Cl)C(=O)c1ccccc1C2=O	?	-30%	?	7.9µM*	?	6%
CC(C)c1ncc([N+](=O)[O-])n1C	.	.	13%	-7%[12.7 µM]	.	.
CC(Oc1ccc(Cl)cc1Cl)C(=O)NNC(=O)C(=O)N1CCCCC1 (stereo unspecified)	6%	-2%	9%	-6%	-14%	32%
Cc1ccc(C)c(CN2CCCN(Cc3ccccc3C)S2(=O)=O)c1	53%	.	.	45%[59 µM]	57%	113%
Cc1cc2c(c(=O)n1Cc1ccccc1)C1O[C@](c3ccsc3)(Cc3cc(C#N)ccc31)O2	-37%[22.9 µM]	.	0%	17%[2.33 µM]	.	.
Cc1ccc(CCNC(=O)C2CCN(S(=O)(=O)c3ccc4c(ccn4C)c3)CC2)cc1	2%	.	.	-2%[59 µM]	2%	21%[57 µM]
